In test [1] the target is Peroxisome proliferator-activated receptor gamma (Homo sapiens) (UniProt P37231). Description: qHTS assay for small molecule agonists of peroxisome proliferator-activated receptor gamma signaling (AID 588536; active = well fitted curve in the direction sought with a large enough effect in the signal ratio, with a control signal flat, not every such curve was filed as active; the % refers to the signal ratio;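 note: 0% = DMSO basal wells and 100% = rosiglitazone at 2 µM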). Conditions: HEK293 PPARg-UAS-bla, beta-lactamase ratio, 16 h, percent of rosiglitazone response, DMSO as zero; series mostly up to 76.7 µM. The procedure, abridged:
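Using GeneBLAzer HEK293 cells, response was quantified by CCF4 fluorescence and normalized between basal DMSO (0%) and rosiglitazone 2 uM (100%); curves yielded half-maximal stimulation concentration and efficacy.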

Test [2] shares this target. Description: qHTS assay for small molecule antagonists of peroxisome proliferator-activated receptor gamma signaling (AID 588537; active = well fitted inhibition curve with a large enough effect in the signal ratio, with a control signal flat, not every such curve was filed as active; the % refers to the signal ratio;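 note: reporter cells co-stimulated with 50 nM rosiglitazone agonist during compound treatment; % of control where 0% means no effect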). The settings on record: HEK293 PPARg-UAS-bla, beta-lactamase ratio, antagonist mode; series mostly up to 76.8 µM. The procedure, abridged:
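Read-out: CCF4 fluorescence (ex 405, em 460/530 nm) after 2 h at RT. Cells were HEK293 carrying a UAS-bla reporter and treated 16 h at 37 C with compound plus rosiglitazone (50 nM final). Normalized to rosiglitazone and DMSO.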

Test [3] deals with Vitamin D3 receptor (Homo sapiens) (UniProt P11473). Description: qHTS assay for small molecule antagonists of vitamin D receptor signaling (AID 588541; calls by dose curve;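 note: receptor activated by calcitriol during compound treatment; % is set by controls: 0 for no effect and ±100 for the full control effect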). The settings on record: HEK293T VDR-UAS-bla, beta-lactamase ratio, antagonist mode; series mostly up to 76.7 µM. An outline of the steps: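 VDR-UAS-bla HEK293T cells in 2% charcoal-stripped FBS were stimulated with 1-alpha,25-dihydroxyvitamin D3 (3 nM final) plus compound for 16 h at 37 C. The beta-lactamase CCF4 readout was normalized to 50 nM agonist and DMSO, and Hill fits gave IC50.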
Vitamin D3 receptor (Homo sapiens), sequence (P11473 whole entry, looked up): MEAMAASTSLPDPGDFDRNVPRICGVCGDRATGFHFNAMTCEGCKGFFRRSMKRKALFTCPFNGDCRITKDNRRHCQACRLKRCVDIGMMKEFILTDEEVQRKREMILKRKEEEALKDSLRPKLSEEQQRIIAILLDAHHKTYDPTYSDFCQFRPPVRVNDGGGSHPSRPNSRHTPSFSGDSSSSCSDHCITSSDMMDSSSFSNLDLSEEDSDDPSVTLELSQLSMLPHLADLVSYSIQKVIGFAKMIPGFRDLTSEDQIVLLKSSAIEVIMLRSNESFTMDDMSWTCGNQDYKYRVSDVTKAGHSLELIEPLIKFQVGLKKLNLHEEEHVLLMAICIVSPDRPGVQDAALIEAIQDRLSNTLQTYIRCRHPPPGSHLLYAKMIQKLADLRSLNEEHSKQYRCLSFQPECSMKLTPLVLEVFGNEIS

The target is the same in test [4]. Description: qHTS assay for small molecule agonists of vitamin D receptor signaling (AID 588543; calls by dose curve;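 note: 0% = DMSO basal and 100% = reference agonist control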). The settings on record: HEK293T VDR-UAS-bla, beta-lactamase ratio, 16 h; series mostly up to 76.8 µM. The procedure, abridged:
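VDR-UAS-bla HEK293T cells, 2000/well, 2% charcoal-stripped FBS; compound titration 16 h at 37 C; CCF4 beta-lactamase ratio read. Normalized to 50 nM 1-alpha,25-dihydroxyvitamin D3 (100%) and DMSO; Hill fit gives EC50, efficacy.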
Background: qHTS replaces the single test concentration by a dilution series.

Test [5] is described as follows: qHTS assay for small molecule agonists of retinoid X receptor alpha signaling (AID 588544; calls by dose curve). Conditions: HEK293T RXRa-UAS-bla, beta-lactamase reporter, 18 h; 530 nm emission.
In test [6] the target is Retinoic acid receptor RXR-alpha (Homo sapiens) (UniProt P19793). The description is as above. The settings on record: HEK293T RXRa-UAS-bla, beta-lactamase reporter, 18 h; series mostly up to 76.7 µM.
Retinoic acid receptor RXR-alpha (Homo sapiens), sequence (P19793 whole entry, looked up): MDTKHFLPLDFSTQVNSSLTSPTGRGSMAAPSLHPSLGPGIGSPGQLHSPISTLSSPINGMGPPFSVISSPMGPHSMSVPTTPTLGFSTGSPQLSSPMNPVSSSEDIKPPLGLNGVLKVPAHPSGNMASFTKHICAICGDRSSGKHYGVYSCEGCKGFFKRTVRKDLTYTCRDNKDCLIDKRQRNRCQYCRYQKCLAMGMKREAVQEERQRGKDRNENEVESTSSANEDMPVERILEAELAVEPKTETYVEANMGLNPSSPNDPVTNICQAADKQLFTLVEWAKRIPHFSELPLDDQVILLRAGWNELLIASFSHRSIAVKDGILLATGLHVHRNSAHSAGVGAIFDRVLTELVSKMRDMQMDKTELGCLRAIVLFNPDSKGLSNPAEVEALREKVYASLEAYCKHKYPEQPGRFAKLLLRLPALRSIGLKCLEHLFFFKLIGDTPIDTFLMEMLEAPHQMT
The target in test [7] is Thyroid hormone receptor beta (Homo sapiens) (UniProt P10828). Description: qHTS assay for small molecule agonists of thyroid hormone receptor beta signaling (AID 588545; calls by dose curve). The settings on record: TR-UAS-bla GripTite HEK 293, beta-lactamase ratio, agonist mode, 18 h, percent of T3 response, DMSO as zero; series mostly up to 76.7 µM. An outline of the steps:
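In this cell-based screen, titrated compounds act on HEK 293 cells held in medium with 2% charcoal/dextran FBS, NEAA and pyruvate for 18 hrs at 37 C. Responses are expressed relative to T3 (10 nM) as 100% and basal DMSO as 0%.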

For test [8] the target is unchanged. Description: qHTS assay for small molecule antagonists of thyroid hormone receptor beta signaling (AID 588547; active = well fitted inhibition curve with a large enough effect in the signal ratio, with a control signal flat, not every such curve was filed as active; the % refers to the signal ratio;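 note: cells stimulated with 0.4 nM T3 agonist during compound exposure; % is set by controls: 0 for no effect and ±100 for the full control effect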). The settings on record: TR-UAS-bla HEK293, beta-lactamase ratio, antagonist mode, 18 h. An outline of the steps: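 TR-UAS-bla GripTite HEK293 cells in 2% charcoal/dextran FBS medium; compounds 0.59 nM to 92 uM with T3 at 0.4nM final, 18 h at 37 C. Beta-lactamase read by CCF4 fluorescence (460/530 nm); Hill fits gave IC50 and efficacy.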

Test [9] has as its target Voltage-gated inwardly rectifying potassium channel KCNH2 (Homo sapiens) (UniProt Q12809). Description: qHTS Assay for Small Molecule Inhibitors of the Human hERG Channel Activity (AID 588834).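 Note: lower thallium flux fluorescence means stronger hERG block; nearly all actives have a fitted effect of over 50% in size.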 Note: potency is the fitted concentration of half-maximal effect. The settings on record: U2OS BacMam hERG, FluxOR thallium flux fluorescence; series mostly up to 46.1 µM. An outline of the steps: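 Thallium serves as surrogate for K+ influx through BacMam-delivered hERG in U2OS cells. Compounds are added for about 10 minutes after dye loading; stimulation buffer then starts flux, monitored kinetically on FDSS.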

In test [10] the target is Luciferin 4-monooxygenase (Photinus pyralis) (UniProt P08659). Description: Biochemical firefly luciferase enzyme assay for NPC (AID 624030).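 Note: purified P. pyralis luciferase at 10 nM with luciferin and ATP substrate; 0% = DMSO and -100% = full luciferase inhibition by PTC124 control; nearly all actives have a fitted effect of over 70% in size.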 The settings on record: purified P. pyralis luciferase, luminescence, 5 min; series mostly up to 58.6 µM. An outline of the steps: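 Purified P. pyralis luciferase at 10 nM in 50 mM Tris Acetate (final), luminescence read within 5 minutes of enzyme addition to compounds. Activity normalised to PTC124 versus DMSO; concentration-response curves classed by r2, magnitude and activity.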
Luciferin 4-monooxygenase (Photinus pyralis), sequence (P08659 whole entry, looked up): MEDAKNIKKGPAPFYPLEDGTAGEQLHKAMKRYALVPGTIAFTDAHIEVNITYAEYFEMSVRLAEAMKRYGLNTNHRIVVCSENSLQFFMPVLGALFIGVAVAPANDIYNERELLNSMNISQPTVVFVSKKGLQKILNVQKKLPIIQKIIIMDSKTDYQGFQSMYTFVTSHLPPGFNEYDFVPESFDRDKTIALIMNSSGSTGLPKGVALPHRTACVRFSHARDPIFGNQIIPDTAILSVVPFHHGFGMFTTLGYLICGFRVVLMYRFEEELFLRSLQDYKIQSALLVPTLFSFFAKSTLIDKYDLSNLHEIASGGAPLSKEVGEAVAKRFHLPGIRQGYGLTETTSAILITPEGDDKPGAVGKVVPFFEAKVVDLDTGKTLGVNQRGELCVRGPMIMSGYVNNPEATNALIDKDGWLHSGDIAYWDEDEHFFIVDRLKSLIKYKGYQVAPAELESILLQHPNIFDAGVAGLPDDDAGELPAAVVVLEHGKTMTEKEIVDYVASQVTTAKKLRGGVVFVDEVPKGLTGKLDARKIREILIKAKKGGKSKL

A short description of test [11]: S16 Schwann cell viability assay (CellTiter-Glo assay) (AID 624031).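 Note: cellular ATP luminescence as a viability measure; plate controls were DMSO-treated cells for no effect and cell-free wells for full effect; nearly all actives have a fitted effect of over 70% in size.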 Conditions: S16 rat Schwann cells viability, 24 h; series mostly up to 57.5 µM. An outline of the steps: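 Native S16 Schwann cells (rat), serum-containing medium, overnight attachment then 24 h drug exposure at 37 °C/5% CO2. CellTiter-Glo ATP signal; normalized to cell-free and vehicle wells.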

The nature of test [12]: S16 Schwann cell PMP22 intronic element firefly luciferase assay (AID 624032). Note: nearly all actives have a fitted effect of over 30% in size. Note: potency is the fitted concentration of half-maximal effect. The settings on record: S16 rat Schwann cells, PMP22 element FLuc, 24 h; series mostly up to 57.5 µM. The procedure, abridged: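 Rat S16 Schwann cells stably carrying firefly luciferase driven by a PMP22 intronic element, in 10% FBS, treated 24 h at 37 C. ONE-Glo luminescence normalized to PTC124 control and DMSO (0%); curves classed by r2, magnitude and activity.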

Test [13] can be described thus: S16 Schwann cell PMP22 intronic element beta-lactamase assay (AID 624044; calls by dose curve;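 note: 0% = DMSO and -100% = potassium clavulanate positive control; nearly all actives have a fitted effect of over 15% in size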). Conditions: S16 rat Schwann cells, PMP22 element beta-lactamase FRET, 24 h; series mostly up to 38.3 µM. An outline of the steps: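 Beta-lactamase reporter under a PMP22 intronic regulatory element in stable S16 rat Schwann cells; 24 h compound exposure. 460 nm blue signal normalized between DMSO (0%) and potassium clavulanate, with 535 nm FRET tracking viability; curves classed by r2 and response.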

Results filed as inconclusive are left out. Active and inactive are the calls of the source. Unless noted, calls come from the whole dose curve; as a rule, active = well fitted curve in the direction sought with a large enough effect; inconclusive = small, poorly fitted or top-dose-only effect, or another doubt; inactive = no such curve, though single readings can be large; an effect the other way counts as inactive or inconclusive.

Voltage-gated inwardly rectifying potassium channel KCNH2 (Homo sapiens), sequence (Q12809 whole entry, looked up): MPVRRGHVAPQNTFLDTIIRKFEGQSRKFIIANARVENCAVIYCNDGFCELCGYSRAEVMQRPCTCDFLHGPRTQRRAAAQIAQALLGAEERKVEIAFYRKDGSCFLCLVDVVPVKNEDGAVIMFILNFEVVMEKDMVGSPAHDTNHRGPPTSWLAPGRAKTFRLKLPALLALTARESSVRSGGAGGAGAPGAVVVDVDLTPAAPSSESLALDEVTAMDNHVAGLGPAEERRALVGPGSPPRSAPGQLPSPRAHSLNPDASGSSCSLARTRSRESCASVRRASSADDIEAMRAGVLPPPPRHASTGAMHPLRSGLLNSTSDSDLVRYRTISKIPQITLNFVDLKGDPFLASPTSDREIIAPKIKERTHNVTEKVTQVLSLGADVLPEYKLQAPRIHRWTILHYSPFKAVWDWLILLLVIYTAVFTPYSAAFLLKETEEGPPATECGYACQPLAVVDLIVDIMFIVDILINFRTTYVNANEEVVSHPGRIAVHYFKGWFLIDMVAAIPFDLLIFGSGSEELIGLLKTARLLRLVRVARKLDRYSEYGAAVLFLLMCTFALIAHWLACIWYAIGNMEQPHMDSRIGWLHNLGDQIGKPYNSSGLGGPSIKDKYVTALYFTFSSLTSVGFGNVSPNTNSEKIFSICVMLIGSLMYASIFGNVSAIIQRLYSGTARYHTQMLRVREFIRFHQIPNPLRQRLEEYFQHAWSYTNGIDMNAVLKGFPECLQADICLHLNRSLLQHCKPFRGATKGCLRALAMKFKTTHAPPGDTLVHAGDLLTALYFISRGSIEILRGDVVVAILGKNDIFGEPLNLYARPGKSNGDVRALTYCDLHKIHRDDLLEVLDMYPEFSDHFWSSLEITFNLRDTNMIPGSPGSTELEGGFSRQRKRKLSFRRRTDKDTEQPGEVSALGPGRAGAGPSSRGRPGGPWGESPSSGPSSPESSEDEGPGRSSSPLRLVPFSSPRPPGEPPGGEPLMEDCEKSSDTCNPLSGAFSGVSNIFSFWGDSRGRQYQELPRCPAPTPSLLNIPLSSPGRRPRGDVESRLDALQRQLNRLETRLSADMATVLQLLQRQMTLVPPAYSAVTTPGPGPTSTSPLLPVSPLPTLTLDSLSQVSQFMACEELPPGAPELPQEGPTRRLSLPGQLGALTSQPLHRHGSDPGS
Thyroid hormone receptor beta (Homo sapiens), sequence (P10828 whole entry, looked up): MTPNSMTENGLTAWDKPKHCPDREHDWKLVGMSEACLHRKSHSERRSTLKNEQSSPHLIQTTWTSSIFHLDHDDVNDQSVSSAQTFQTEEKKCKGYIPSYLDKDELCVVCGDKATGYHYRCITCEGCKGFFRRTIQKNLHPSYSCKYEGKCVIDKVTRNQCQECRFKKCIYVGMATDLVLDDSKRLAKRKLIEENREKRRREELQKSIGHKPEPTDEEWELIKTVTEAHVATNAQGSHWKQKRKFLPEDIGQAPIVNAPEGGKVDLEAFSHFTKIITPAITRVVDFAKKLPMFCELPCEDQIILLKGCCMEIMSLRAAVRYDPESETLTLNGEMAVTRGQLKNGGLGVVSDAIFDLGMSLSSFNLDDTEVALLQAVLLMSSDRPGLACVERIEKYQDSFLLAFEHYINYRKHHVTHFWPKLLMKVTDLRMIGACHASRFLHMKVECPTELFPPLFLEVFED
Peroxisome proliferator-activated receptor gamma (Homo sapiens), sequence (P37231 whole entry, looked up): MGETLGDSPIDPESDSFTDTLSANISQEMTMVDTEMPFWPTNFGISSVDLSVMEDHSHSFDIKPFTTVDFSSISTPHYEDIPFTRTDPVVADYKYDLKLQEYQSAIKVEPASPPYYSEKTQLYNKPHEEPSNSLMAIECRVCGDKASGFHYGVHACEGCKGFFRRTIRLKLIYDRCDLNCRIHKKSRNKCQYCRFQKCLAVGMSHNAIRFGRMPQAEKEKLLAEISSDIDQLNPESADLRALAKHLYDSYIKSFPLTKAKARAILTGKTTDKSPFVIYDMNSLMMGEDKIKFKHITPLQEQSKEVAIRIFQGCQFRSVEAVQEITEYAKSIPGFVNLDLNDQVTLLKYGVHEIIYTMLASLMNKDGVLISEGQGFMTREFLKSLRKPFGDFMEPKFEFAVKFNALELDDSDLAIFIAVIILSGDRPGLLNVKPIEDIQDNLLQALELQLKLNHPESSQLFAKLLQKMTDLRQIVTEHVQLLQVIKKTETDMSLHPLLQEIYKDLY

For `S=P(N1CC1)(N1CC1)N1CC1`, the outcome in test [1], in test [3], in [4], in test [6] and in test [7] was inactive. Besides, the Potency entry in test [2], in test [9], in test [10], in test [11], in test [12] and in [13] was “inactive” in each case. Moreover, the max response in test [5] is -19.8%. Also, in [8], the activity change % (negative = inhibition) is -0.913% (inactive).

In the case of `CCN[C@H]1C[C@H](C)S(=O)(=O)c2sc(S(N)(=O)=O)cc21`, the Potency result in [9] was “inactive”.

In the case of `CC(N)C12CC3CC(CC(C3)C1)C2` (stereo not drawn), the Potency entry in test [9], in test [10], in test [11] and in test [12] was “inactive” throughout.

For `Cn1nnc2c(C(N)=O)ncn2c1=O`, the Potency result in [9], in test [10], in test [11] and in test [12] was “inactive” each time.

For the molecule `NS(=O)(=O)c1cc2c(cc1Cl)NC(C(Cl)Cl)NS2(=O)=O` (stereo not drawn), in test [9], the Potency entry is “inactive”.

On to `CCOC(=O)c1ccc(OC(=O)CCCCCN=C(N)N)cc1`, for which the Potency entry in test [9], in test [10], in test [11] and in [12] was “inactive” throughout.

Regarding `Clc1ccccc1CN1CCc2sccc2C1`, in test [9], the Potency was 14.1 µM (active). Further, the Potency result in test [10], in test [11] and in [12] was “inactive” each time.

In the case of `O=c1cc(O)c(Cl)c[nH]1`, the Potency entry in test [9], in [10], in test [11] and in test [12] was “inactive” throughout.

Turning to `COc1nc(N)nc2c1ncn2[C@@H]1O[C@H](CO)[C@@H](O)[C@@H]1O`, the Potency entry in test [9], in [10] and in [11] was “inactive” each time. Besides, in test [12], the Potency is 2.03 µM (active).

For the molecule `COc1c(N2CCNC(C)C2)c(F)cc2c(=O)c(C(=O)O)cn(C3CC3)c12` (stereo not drawn), the Potency entry in test [9], in test [10], in [11] and in test [12] was “inactive” throughout.

Take `NC(=O)N1c2ccccc2CC(=O)c2ccccc21`: the Potency result in test [9], in test [10] and in test [11] was “inactive” each time.

Turning to `Cc1onc(-c2ccccc2Cl)c1C(=O)N[C@@H]1C(=O)N2[C@@H]1SC(C)(C)[C@@H]2C(=O)O`, in test [9], the Potency result is “inactive”.

Consider `CCCCOc1ccc(CC(=O)NO)cc1`, for which the Potency result in test [9], in [10] and in test [11] was “inactive” in each case.

Turning to `NC(=O)c1cccnc1`, the Potency entry in test [9], in test [10], in test [11] and in test [12] was “inactive” each time.

In the case of `Cn1c(=O)c2c(ncn2CC(O)CO)n(C)c1=O` (stereo not drawn), in [9], the Potency entry is “inactive”.

Turning to `COc1ccccc1OCC(O)COC(N)=O` (stereo not drawn), in [9], the Potency entry is “inactive”.

As for `COC(c1ccccc1)(c1ccccc1)[C@H](Oc1nc(C)cc(C)n1)C(=O)O`, in test [9], the Potency result is “inactive”.

Turning to `COC(=O)Nc1nc2ccc(C(=O)c3ccccc3)cc2[nH]1`, the Potency result in test [9], in [10], in test [11] and in test [12] was “inactive” throughout.

Regarding `CCOC(=O)c1ccc(C#Cc2ccc3c(c2)C(C)(C)CCS3)nc1`, the Potency in [9] was 8.91 µM (active). Further, the Potency result in test [10] and in test [11] was “inactive” in each case.

For the molecule `CC(C)(Sc1cc(C(C)(C)C)c(O)c(C(C)(C)C)c1)Sc1cc(C(C)(C)C)c(O)c(C(C)(C)C)c1`, the Potency result in test [9], in [10], in [11] and in test [12] was “inactive” each time.

On to `COc1ccc(-c2ccc3cc(C(=O)O)ccc3c2)cc1C12CC3CC(CC(C3)C1)C2`, for which the Potency result in test [9], in test [10] and in test [11] was “inactive” throughout.

Turning to `CC(C)(C#N)c1cc(Cn2cncn2)cc(C(C)(C)C#N)c1`, the Potency entry in test [9], in test [10], in test [11] and in [12] was “inactive” in each case.

With `CCc1c2c(nc3ccc(OC(=O)N4CCC(N5CCCCC5)CC4)cc13)-c1cc3c(c(=O)n1C2)COC(=O)[C@]3(O)CC`, the Potency entry in [9], in [10] and in test [11] was “inactive” throughout.

These data come from PubChem BioAssay (NCATS).
